Active and inactive are the calls of the source. Rule for the calls: active = hit-call score of the fitted dose curve at least 0.9, where 1 is the maximum; inactive = score below 0.9.

For four molecules, outcome and AC50 results are on record in PubChem BioAssay (EPA / NIEHS).

Holding throughout (settings): mRNA level, 48 h; actives raise or lower the signal
Read-out in assay [1]: Fatty acid synthase (Homo sapiens) (UniProt P49327)
In words: LTEA_HepaRG_FASN: Life Technologies and Expression Analysis (LTEA) Assay for Fatty Acid Synthase (FASN) using HepaRG (AID 2283448). The method in brief:
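Differentiated human HepaRG cells were exposed for 48 h in serum-free induction medium to eight half-log concentrations up to 100 uM in 0.5% DMSO, in duplicate. FASN mRNA was quantified by TaqMan qRT-PCR, normalized to ACTB/GAPDH/POLR2A, and fitted bidirectionally against DMSO.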

Read-out in assay [2]: Cyclin D2 (CCND2), CCND2 (gene 894)
The assay is described as follows: LTEA_HepaRG_CCND2: Life Technologies and Expression Analysis (LTEA) Assay for Cyclin D2 (CCND2) using HepaRG (AID 2283449).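 Note: CCND2 transcript measured by TaqMan qRT-PCR and normalised to three housekeeping genes.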 The method in brief: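 Chemicals in 0.5% DMSO, eight half-log concentrations from 100 uM top, were applied in duplicate for 48 h to human HepaRG cells in serum-free induction medium. CCND2 mRNA by TaqMan qRT-PCR, normalised to ACTB/GAPDH/POLR2A; bidirectional fit versus DMSO.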

Read-out in assay [3]: Cyclin Dependent Kinase Inhibitor 1A (CDKN1A), CDKN1A (gene 1026)
The assay is described as follows: LTEA_HepaRG_CDKN1A: Life Technologies and Expression Analysis (LTEA) Assay for Cyclin Dependent Kinase Inhibitor 1A (CDKN1A) using HepaRG (AID 2283450). The method in brief:
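Gain or loss of CDKN1A transcript is scored by bidirectional fitting against 0.5% DMSO vehicle. Human HepaRG cultures receive chemicals for 48 h across an 8-point series peaking at 100 uM; expression comes from qRT-PCR.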

Read-out in assay [4]: Cyclin D1 (CCND1), CCND1 (gene 595)
The assay is described as follows: LTEA_HepaRG_CCND1: Life Technologies and Expression Analysis (LTEA) Assay for Cyclin D1 (CCND1) using HepaRG (AID 2283451).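 For AC50: TaqMan qRT-PCR transcript level normalised to ACTB GAPDH and POLR2A housekeeping genes.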 The method in brief: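 Expression change is measured by qRT-PCR in HepaRG cells after 48 h treatment across eight concentrations topping at 100 uM, with duplicate wells and DMSO (0.5%) serving as baseline for bidirectional fitting.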

Read-out in assay [5]: catalase (CAT), CAT (gene 847)
The assay is described as follows: LTEA_HepaRG_CAT: Life Technologies and Expression Analysis (LTEA) Assay for catalase (CAT) using HepaRG (AID 2283452).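 For AC50: TaqMan qRT-PCR signal normalized to ACTB GAPDH and POLR2A housekeeping genes.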 The method in brief: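 HepaRG cells in serum-free induction medium, 0.5% DMSO vehicle, exposed 48 h in duplicate over 8 half-log concentrations from 100 uM. CAT mRNA measured by qRT-PCR, normalized to ACTB, GAPDH, POLR2A; bidirectional fit versus DMSO.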

Read-out in assay [6]: flavin-containing dimethylaniline monooxygenases 3 (FMO3), FMO3 (gene 2328)
In words: LTEA_HepaRG_FMO3: Life Technologies and Expression Analysis (LTEA) Assay for flavin-containing dimethylaniline monooxygenases 3 (FMO3) using HepaRG (AID 2283453). The method in brief: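 HepaRG, 48 h exposure, 8-pt half-log series from 100 uM, 0.5% DMSO vehicle, duplicates; FMO3 transcript by Fluidigm TaqMan qRT-PCR, housekeeping-normalized; gain/loss fit vs DMSO.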

Read-out in assay [7]: Cytochrome P450 (CYP1A1), CYP1A1 (gene 1543)
The assay is described as follows: LTEA_HepaRG_CYP1A1: Life Technologies and Expression Analysis (LTEA) Assay for Cytochrome P450 (CYP1A1) using HepaRG (AID 2283454). The method in brief: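 Using HepaRG cultures with 0.5% DMSO as vehicle, eight-concentration exposures (max 100 uM) lasted 48 h. Transcript levels were measured by TaqMan qRT-PCR and normalized to ACTB, GAPDH and POLR2A.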

Read-out in assay [8]: CFLAR gene, CFLAR (gene 8837)
In words: LTEA_HepaRG_CFLAR: Life Technologies and Expression Analysis (LTEA) Assay for CFLAR gene using HepaRG (AID 2283455). The method in brief:
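Differentiated HepaRG cells in serum-free induction medium were exposed 48 h in duplicate to eight half-log concentrations up to 100 uM in 0.5% DMSO; mRNA measured by TaqMan qRT-PCR, normalized to ACTB, GAPDH, POLR2A; bidirectional fitting versus DMSO.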

Read-out in assay [9]: growth arrest and DNA damage 45 (GADD45A), GADD45A (gene 1647)
The assay is described as follows: LTEA_HepaRG_GADD45A: Life Technologies and Expression Analysis (LTEA) Assay for growth arrest and DNA damage 45 (GADD45A) using HepaRG (AID 2283458). The method in brief: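 Differentiated HepaRG cells were exposed in duplicate for 48 h in serum-free induction medium to 8-point half-log concentrations up to 100 uM in 0.5% DMSO. GADD45A mRNA was measured by TaqMan qRT-PCR, normalized to ACTB, GAPDH and POLR2A, with bidirectional fitting versus DMSO.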

Read-out in assay [10]: Forkhead box O3 (FOXO3), FOXO3 (gene 2309)
In words: LTEA_HepaRG_FOXO3: Life Technologies and Expression Analysis (LTEA) Assay for Forkhead box O3 (FOXO3) using HepaRG (AID 2283459). The method in brief:
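Differentiated human HepaRG cells, 48 h post-plating, exposed in duplicate for 48 h in serum-free induction medium; 8-point half-log series from 100 uM in 0.5% DMSO. FOXO3 mRNA by TaqMan qRT-PCR, normalized to ACTB/GAPDH/POLR2A; bidirectional fit versus DMSO.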

Read-out in assay [11]: ABC Transporter (ABCB1), ABCB1 (gene 5243)
The assay is described as follows: LTEA_HepaRG_ABCB1: Life Technologies and Expression Analysis (LTEA) Assay for ABC Transporter (ABCB1) using HepaRG (AID 2283460). The method in brief:
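HepaRG cells exposed in duplicate for 48 h in serum-free induction medium to eight half-log concentrations up to 100 uM in 0.5% DMSO. ABCB1 mRNA quantified by qRT-PCR, normalised to ACTB, GAPDH and POLR2A; fitted bidirectionally versus DMSO.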

Read-out in assay [12]: growth arrest and DNA damage 45 (GADD45B), GADD45B (gene 4616)
In words: LTEA_HepaRG_GADD45B: Life Technologies and Expression Analysis (LTEA) Assay for growth arrest and DNA damage 45 (GADD45B) using HepaRG (AID 2283461). The method in brief: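 Human HepaRG monolayers receive chemicals for 48 h at eight half-log concentrations, highest 100 uM, in 0.5% DMSO. Expression is measured by TaqMan qRT-PCR and normalized to ACTB, GAPDH and POLR2A.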

Read-out in assay [13]: ABC Transporter (ABCC3), ABCC3 (gene 8714)
The assay is described as follows: LTEA_HepaRG_ABCC3: Life Technologies and Expression Analysis (LTEA) Assay for ABC Transporter (ABCC3) using HepaRG (AID 2283462). The method in brief: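 Transcriptional change of ABCC3 in HepaRG after 48 h treatment, determined by qRT-PCR normalized to endogenous controls. Concentrations spanned eight half-log steps to 100 uM in 0.5% DMSO.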

Read-out in assay [14]: ABC Transporter (ABCB11), ABCB11 (gene 8647)
In words: LTEA_HepaRG_ABCB11: Life Technologies and Expression Analysis (LTEA) Assay for ABC Transporter (ABCB11) using HepaRG (AID 2283463). The method in brief: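 Differentiated human HepaRG cells in serum-free induction medium, dosed in duplicate for 48 h. Eight-point half-log series from 100 uM in 0.5% DMSO; ABCB11 mRNA by qRT-PCR, normalized to ACTB, GAPDH, POLR2A, fitted bidirectionally versus DMSO.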

Read-out in assay [15]: Broad substrate specificity ATP-binding cassette transporter ABCG2 (Homo sapiens) (UniProt Q9UNQ0)
The assay is described as follows: LTEA_HepaRG_ABCG2: Life Technologies and Expression Analysis (LTEA) Assay for ABC Transporter (ABCG2) using HepaRG (AID 2283465). The method in brief:
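Differentiated HepaRG cells were exposed for 48 h in serum-free induction medium to 8 half-log concentrations, top 100 uM, in 0.5% DMSO. ABCG2 mRNA was measured by qRT-PCR, normalized to ACTB, GAPDH and POLR2A, with bidirectional fitting versus DMSO.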

Read-out in assay [16]: ATP-citrate lyase (ACLY), ACLY (gene 47)
The assay is described as follows: LTEA_HepaRG_ACLY: Life Technologies and Expression Analysis (LTEA) Assay for ATP-citrate lyase (ACLY) using HepaRG (AID 2283466). The method in brief: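 Differentiated HepaRG cells exposed 48 h in serum-free induction medium to eight half-log concentrations up to 100 uM in 0.5% DMSO, duplicates. Transcript measured by Fluidigm TaqMan qRT-PCR, normalized to ACTB, GAPDH, POLR2A; bidirectional fit versus DMSO.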

Read-out in assay [17]: Peroxisomal acyl-coenzyme A oxidase 1 (ACOX1) gene, ACOX1 (gene 51)
The assay is described as follows: LTEA_HepaRG_ACOX1: Life Technologies and Expression Analysis (LTEA) Assay for Peroxisomal acyl-coenzyme A oxidase 1 (ACOX1) gene using HepaRG (AID 2283467). The method in brief: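 HepaRG cells, plated 48 h then switched to serum-free induction medium, were exposed in duplicate for 48 h to 8-point half-log concentrations up to 100 uM in 0.5% DMSO. ACOX1 mRNA was measured by qRT-PCR, normalized to ACTB/GAPDH/POLR2A, and fitted bidirectionally versus DMSO.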

Read-out in assay [18]: ABC Transporter (ABCC2), ABCC2 (gene 1244)
In words: LTEA_HepaRG_ABCC2: Life Technologies and Expression Analysis (LTEA) Assay for ABC Transporter (ABCC2) using HepaRG (AID 2283464). The method in brief:
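After plating and 48 h culture, HepaRG medium is replaced with serum-free induction medium and chemicals are added (8 concentrations, max 100 uM, 0.5% DMSO) for 48 h. Total RNA then undergoes qRT-PCR for ABCC2 with housekeeping normalization.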

Read-out in assay [19]: Forkhead box O1 (FOXO1), FOXO1 (gene 2308)
The assay is described as follows: LTEA_HepaRG_FOXO1: Life Technologies and Expression Analysis (LTEA) Assay for Forkhead box O1 (FOXO1) using HepaRG (AID 2283456). The method in brief:
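Differentiated HepaRG cells, in serum-free induction medium with 0.5% DMSO, exposed 48 h in duplicate to 8-point half-log series from 100 uM. FOXO1 mRNA measured by TaqMan qRT-PCR, normalized to ACTB, GAPDH, POLR2A; bidirectional fit versus DMSO.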

Fatty acid synthase (Homo sapiens), sequence (P49327 whole entry, looked up): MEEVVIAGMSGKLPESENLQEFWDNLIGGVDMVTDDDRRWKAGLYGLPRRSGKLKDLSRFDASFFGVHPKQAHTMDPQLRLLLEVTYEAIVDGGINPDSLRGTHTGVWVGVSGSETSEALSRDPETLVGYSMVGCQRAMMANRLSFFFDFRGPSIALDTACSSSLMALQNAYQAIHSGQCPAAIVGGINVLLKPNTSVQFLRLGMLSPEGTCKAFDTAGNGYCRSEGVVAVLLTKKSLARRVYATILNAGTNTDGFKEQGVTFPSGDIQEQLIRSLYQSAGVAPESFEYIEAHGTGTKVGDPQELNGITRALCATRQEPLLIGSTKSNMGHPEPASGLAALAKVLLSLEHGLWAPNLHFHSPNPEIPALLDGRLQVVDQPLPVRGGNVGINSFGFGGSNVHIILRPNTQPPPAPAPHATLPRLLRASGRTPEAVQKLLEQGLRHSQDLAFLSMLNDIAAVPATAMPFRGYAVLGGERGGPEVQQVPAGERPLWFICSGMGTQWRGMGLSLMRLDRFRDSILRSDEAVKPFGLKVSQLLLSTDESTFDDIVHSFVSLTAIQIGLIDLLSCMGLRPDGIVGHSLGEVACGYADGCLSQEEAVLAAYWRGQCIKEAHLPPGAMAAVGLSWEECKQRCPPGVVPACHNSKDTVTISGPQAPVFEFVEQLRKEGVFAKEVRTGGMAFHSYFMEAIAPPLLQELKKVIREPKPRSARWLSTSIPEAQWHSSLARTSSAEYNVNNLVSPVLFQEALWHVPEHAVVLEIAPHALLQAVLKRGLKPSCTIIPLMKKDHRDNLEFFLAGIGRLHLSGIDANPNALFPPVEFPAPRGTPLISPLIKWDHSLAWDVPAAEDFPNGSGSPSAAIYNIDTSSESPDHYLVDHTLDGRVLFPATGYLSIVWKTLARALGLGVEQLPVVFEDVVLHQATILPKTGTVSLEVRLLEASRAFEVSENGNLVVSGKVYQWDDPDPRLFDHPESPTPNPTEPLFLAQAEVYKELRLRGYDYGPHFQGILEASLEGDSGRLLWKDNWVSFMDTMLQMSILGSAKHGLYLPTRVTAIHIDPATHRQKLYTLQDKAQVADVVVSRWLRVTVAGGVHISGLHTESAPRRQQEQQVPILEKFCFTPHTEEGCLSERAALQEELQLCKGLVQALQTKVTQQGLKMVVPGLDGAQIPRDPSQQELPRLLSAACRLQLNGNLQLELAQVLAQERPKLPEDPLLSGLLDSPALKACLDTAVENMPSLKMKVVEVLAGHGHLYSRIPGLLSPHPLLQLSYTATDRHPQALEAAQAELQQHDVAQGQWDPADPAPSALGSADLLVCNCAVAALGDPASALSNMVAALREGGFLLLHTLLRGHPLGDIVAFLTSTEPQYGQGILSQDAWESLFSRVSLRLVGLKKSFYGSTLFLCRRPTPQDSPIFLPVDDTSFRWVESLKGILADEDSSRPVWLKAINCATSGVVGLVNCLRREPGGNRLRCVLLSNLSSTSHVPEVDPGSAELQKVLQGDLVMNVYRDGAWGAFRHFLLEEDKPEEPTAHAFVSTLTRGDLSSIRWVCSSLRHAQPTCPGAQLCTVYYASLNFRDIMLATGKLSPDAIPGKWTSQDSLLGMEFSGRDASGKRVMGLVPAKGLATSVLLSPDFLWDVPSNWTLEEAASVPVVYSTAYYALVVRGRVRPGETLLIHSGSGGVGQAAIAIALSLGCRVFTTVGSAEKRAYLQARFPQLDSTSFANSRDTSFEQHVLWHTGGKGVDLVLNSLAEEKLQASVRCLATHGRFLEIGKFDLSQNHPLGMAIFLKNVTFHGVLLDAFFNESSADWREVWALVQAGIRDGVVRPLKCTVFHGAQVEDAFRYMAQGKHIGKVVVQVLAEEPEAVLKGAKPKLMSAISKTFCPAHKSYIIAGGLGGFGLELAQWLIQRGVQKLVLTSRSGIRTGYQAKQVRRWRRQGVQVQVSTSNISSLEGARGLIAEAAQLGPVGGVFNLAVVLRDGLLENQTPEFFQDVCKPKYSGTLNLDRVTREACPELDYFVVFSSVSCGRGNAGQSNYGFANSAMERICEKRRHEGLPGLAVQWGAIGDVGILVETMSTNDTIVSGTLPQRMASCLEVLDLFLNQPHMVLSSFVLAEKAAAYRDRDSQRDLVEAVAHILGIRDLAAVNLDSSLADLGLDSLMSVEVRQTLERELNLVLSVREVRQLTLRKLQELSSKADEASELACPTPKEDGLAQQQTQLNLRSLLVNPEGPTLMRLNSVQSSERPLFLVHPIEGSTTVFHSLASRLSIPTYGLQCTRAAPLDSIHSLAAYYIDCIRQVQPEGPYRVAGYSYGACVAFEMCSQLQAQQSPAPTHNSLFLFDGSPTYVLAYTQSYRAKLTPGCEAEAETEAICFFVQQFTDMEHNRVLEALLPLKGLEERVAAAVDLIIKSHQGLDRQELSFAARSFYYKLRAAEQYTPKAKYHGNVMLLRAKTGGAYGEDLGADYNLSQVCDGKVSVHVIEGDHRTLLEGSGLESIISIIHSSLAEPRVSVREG
Broad substrate specificity ATP-binding cassette transporter ABCG2 (Homo sapiens), sequence (Q9UNQ0 whole entry, looked up): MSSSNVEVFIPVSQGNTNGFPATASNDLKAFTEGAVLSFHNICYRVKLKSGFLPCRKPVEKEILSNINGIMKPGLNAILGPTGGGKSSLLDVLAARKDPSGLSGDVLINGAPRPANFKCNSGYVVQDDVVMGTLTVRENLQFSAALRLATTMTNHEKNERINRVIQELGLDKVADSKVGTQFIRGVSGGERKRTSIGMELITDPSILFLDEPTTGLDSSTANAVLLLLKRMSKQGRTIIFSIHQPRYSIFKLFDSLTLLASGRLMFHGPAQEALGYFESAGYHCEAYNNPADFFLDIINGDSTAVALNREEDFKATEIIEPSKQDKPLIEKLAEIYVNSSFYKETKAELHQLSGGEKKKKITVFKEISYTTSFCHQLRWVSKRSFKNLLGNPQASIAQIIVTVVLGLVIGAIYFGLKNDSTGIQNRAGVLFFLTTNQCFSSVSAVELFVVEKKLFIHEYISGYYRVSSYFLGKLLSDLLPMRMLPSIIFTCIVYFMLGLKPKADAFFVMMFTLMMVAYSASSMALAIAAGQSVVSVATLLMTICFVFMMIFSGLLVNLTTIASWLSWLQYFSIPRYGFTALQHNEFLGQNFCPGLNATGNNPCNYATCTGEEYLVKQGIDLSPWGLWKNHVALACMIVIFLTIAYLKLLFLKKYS

As to `CN(C)CCO`, the outcome in assay [1], in [2], in assay [3], in assay [4], in assay [5] and in [6] was inactive. The molecule was called inactive in [7], in assay [8], in assay [9], in [10], in assay [11] and in assay [12]. For the same molecule, the molecule was classed as inactive in assay [13], in assay [14], in assay [15], in assay [16] and in [17].
As for `ClC1=C(Cl)[C@]2(Cl)[C@@H]3[C@H]4C[C@H]([C@@H]5O[C@H]45)[C@@H]3[C@@]1(Cl)C2(Cl)Cl`, the AC50 is 87.6 µM (active) in assay [1]; 13.3 µM (active) in [5]; 50 µM (active) in [6]; 5.27 µM (active) in assay [14]; 2.13 µM (active) in [18]; 6.76 µM (active) in [15]. Moreover, the molecule was called inactive in assay [3], in assay [4], in assay [7], in assay [8], in assay [9] and in [10]. Moreover, the molecule was classed as inactive in assay [11], in assay [12], in [13], in [16] and in [17].
As for `CO/C=C(/C(=O)OC)c1ccccc1COc1cccc(C(F)(F)F)n1`, the AC50 in [1] is 9 µM (active); in assay [3], 9.85 µM (active); in assay [4], 50 µM (active); in assay [5], 6.81 µM (active); in assay [6], 20.9 µM (active); in [7] it was 8.52 µM (active). For the same molecule, the AC50 in assay [8] is 18.8 µM (active); in assay [9] it was 9.39 µM (active); in assay [12], 24.7 µM (active); in [13] it was 1.91 µM (active); in assay [14], 5.64 µM (active); in assay [15], 3.03 µM (active). Further, in assay [17], the AC50 was 5.3 µM (active). Further, the outcome in assay [10], in assay [11] and in [16] was inactive.
Consider `CC(c1ccc(O)cc1)(c1ccc(O)cc1)c1ccc(O)cc1`, for which the AC50 was 32.1 µM (active) in assay [1]; 50 µM (active) in [3]; 24.1 µM (active) in assay [4]; 50 µM (active) in [5]; 74.5 µM (active) in [6]; 15.8 µM (active) in [7]. Further, the AC50 is 64.5 µM (active) in assay [8]; 73.5 µM (active) in assay [19]; 70.9 µM (active) in [10]; 72.9 µM (active) in assay [11]; 35.9 µM (active) in assay [12]; 20.8 µM (active) in assay [14]. The AC50 was 81 µM (active) in assay [18], 33.8 µM (active) in assay [15], 61.6 µM (active) in assay [16] and 70.5 µM (active) in assay [17]. Besides, the call in [9] and in assay [13] was inactive.
